# AHR activator = human AHR activation; P35869; AHR-responsive luciferase reporter cells, luminescence; activation, % at 5 µM; 2.5% of 320,000 active; AID 2796; in the data active = activation above about 47%;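 note: 0% = vehicle wells and 100% = reference agonist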
# Target sequence (P35869 whole entry, looked up): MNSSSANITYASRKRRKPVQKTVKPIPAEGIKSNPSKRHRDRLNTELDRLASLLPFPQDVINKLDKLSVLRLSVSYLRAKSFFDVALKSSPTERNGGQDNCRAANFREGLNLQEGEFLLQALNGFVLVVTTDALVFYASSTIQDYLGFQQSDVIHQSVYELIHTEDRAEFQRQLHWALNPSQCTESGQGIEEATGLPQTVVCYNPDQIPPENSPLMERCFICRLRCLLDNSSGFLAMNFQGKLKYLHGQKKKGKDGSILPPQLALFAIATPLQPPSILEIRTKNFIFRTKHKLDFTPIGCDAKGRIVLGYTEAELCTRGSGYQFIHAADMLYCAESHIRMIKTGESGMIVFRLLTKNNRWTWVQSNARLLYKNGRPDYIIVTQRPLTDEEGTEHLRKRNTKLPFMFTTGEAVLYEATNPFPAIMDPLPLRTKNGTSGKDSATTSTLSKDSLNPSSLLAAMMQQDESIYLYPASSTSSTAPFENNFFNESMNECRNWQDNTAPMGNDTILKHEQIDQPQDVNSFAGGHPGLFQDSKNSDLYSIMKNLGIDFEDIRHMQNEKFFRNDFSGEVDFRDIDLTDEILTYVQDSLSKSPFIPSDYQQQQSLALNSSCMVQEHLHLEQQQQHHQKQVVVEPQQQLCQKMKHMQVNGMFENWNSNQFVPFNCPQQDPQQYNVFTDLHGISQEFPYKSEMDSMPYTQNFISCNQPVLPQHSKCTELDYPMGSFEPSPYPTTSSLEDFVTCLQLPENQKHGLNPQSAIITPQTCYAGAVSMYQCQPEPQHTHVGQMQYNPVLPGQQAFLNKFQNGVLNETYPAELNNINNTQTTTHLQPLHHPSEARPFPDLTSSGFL
# NR0B1 inh = inhibits human nuclear receptor DAX1 | 0.99% of 340,000 active | AID 504766 | HEK293 Gal4-DAX1 luciferase reporter, luminescence | P51843 | inhibition, % at 6.75 µM;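 active = inhibition above the mean over all tested compounds plus 3 SD, cut at about 4.2% in these data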;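 note: 0% = DAX1-transfected cells with DMSO and 100% = empty-vector control cells with DMSO; inhibition shows as a rise in luminescence from relieved DAX1 repression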
# HSF1 inhib = HSF1 inhibition | 0.77% of 300,000 active | AID 2098 | activity change, negative = inhibition, % at 7.5 µM (by protocol) | NIH3T3-HGL HSE-luciferase, MG132-induced, luminescence 8 h; hits give low values;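 active = more than half of replicate wells show activity change below -50%, luminescence cut by over half; inconclusive = some wells, but at most half, below -50%; inactive = no replicate well below -50%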;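 note: luciferase reports HSF-1 transcriptional activity via heat shock element; 0% = median of DMSO wells and -100% = zero luminescence signal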
# HSF1 activator = increases HSF-1 driven luciferase reporter signal; NIH3T3-HGL HSF-1 luciferase reporter, MG132, 8 h; 100% = twice DMSO control signal; activation, % at 9 µM; 1.7% of 300,000 active;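 active = mean replicate activation of at least 50% with a set share of replicates each reaching 50%; inconclusive = only one of those two conditions met; inactive = mean below 50% and too few replicates reaching it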;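 note: 0% = median of the neutral control wells and 100% = twice that signal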
# GAA850 FXN act = activators of GAA850 frataxin (FXN) promoter | HEK293 lucGAA850 FXN promoter luciferase reporter, 24 h; percent of 10 µM SAHA response | activation, % at 6 µM | 0.56% of 360,000 active | AID 540364;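 active = activation above the average of all compounds screened plus 3 SD, cutoff fixed separately per campaign, cut at about 7.5% in these data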;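 note: 0% = DMSO wells and 100% = 10 µM SAHA wells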
# * marks the source's active call; other numbers are inactive results; ? = inconclusive; · = no result shown. Compounds with a hit are over-represented: about 5.4% of the library has one in this group of screens.
SMILES,AHR activator,NR0B1 inh,HSF1 inhib,HSF1 activator,GAA850 FXN act
COC(=O)C(Cc1ccccc1)NC(=O)c1cccc(S(=O)(=O)N(C)C)c1 (centres undefined),7,4.4*,1,17,2
Cc1ccc(/C=C2\SC(=S)N(CCC(=O)NNC(=O)c3ccncc3)C2=O)cc1,4,·,-7,-3,1
Cc1ccccc1C(=O)Oc1ccccc1N1C(=O)C2CC=CCC2C1=O (centres undefined),75*,2,3,5,3
CN(Cc1cccc(F)c1)C(=O)c1ccc(S(=O)(=O)N2CCCCCC2)cc1,-2,-1,·,·,1
CNc1ccc(/C=C2\COc3ccccc3C2=O)cc1[N+](=O)[O-],2,0,30,39,0
O=[N+]([O-])c1ccc(N/N=C/c2cn(-c3ccccc3)nc2-c2ccccc2)cc1,16,0,29,64*,3
O=C(O)c1cccc2c1C(=O)c1ccc(-c3ccc(F)cc3F)cc1S2(=O)=O,1,0,·,·,1
CCCC(=O)N1CCCC(c2cc(C(=O)Nc3ccccc3)no2)C1 (centres undefined),·,·,·,·,-8
O=C(NCc1ccccc1Br)c1ccncc1,12,0,-7,3,-2
COc1ccc(CNC(=O)[C@H](Cc2ccccc2)NC(=O)C2CCN(C(=O)[C@H](C)N)CC2)cc1,1,5.0*,-1,18,-2
Cc1ccc(Nc2c(-c3ccc(C)o3)nc3cnccn23)cc1,18,2,26,18,4
COc1ccc(CCNC(=O)C2CCCN(S(=O)(=O)c3ccc(F)cc3)C2)cc1OC (centres undefined),2,0,-57*,-67,1
NC(=O)CCN1CCN(C(=O)c2ccc3nc(Cc4cccc(Cl)c4)oc3c2)CC1,1,1,0,-1,2
O=C1CC(c2ccco2)CC(O)=C1C=Nc1cc(Cl)ccc1Cl (centres undefined),5,0,5,11,1
C[C@H](CO)N1C[C@H](C)[C@H](CN(C)S(=O)(=O)c2ccccc2)OCc2ccccc2-c2c(n(C)c3ccccc23)C1=O,·,0,·,·,1
O=C(CCc1ccccc1)NNC(=O)COc1ccc([N+](=O)[O-])cc1,2,1,-2,5,0
CCN(CC)CCNC(=O)c1ccc(NC(=O)C2CC(=O)N(c3ccc4c(c3)OCCO4)C2)cc1 (centres undefined),-2,1,0,-5,2
CCOC(=O)[C@@H]1[C@H]2COc3cc(OC)ccc3[C@H]2N2C(=O)N(c3ccc(C)cc3)C(=O)[C@@]12C,-3,2,6,20,0
CSc1nc(C)cc(SCC(=O)N/N=C/c2ccccc2)n1,71*,-1,-4,24,1
OC1COC(c2ccccc2)OC1C1OC(c2ccccc2)OCC1O (centres undefined),·,4.9*,·,·,2
Nc1[nH]n(-c2ccccc2)c(=O)c1N=Nc1ccc2ncsc2c1,56*,0,-6,1,-1
COc1cccc(NC(=O)CSc2nnc3ccc(-c4ccncc4)nn23)c1,·,-1,16,58*,-1
COc1cc(/C=N/NC(=O)c2ccc(Cl)cc2)ccc1OCC(=O)N1CC(C)OC(C)C1 (centres undefined),14,2,13,56*,0
CN(C(=O)CN1C(=O)c2ccccc2S1(=O)=O)C1CCCCC1,1,1,·,·,-3
CCn1c(SCC(=O)NC2CC2)nnc1-c1ccc(OC)cc1,2,0,0,-19,0
SMILES,AHR activator,NR0B1 inh,HSF1 inhib,HSF1 activator,GAA850 FXN act
Cn1c(C(O)c2ccc(Br)cc2)nc(Cl)c1Cl (centres undefined),61*,3,2,1,1
CC(=O)c1cccc(N=Cc2c(O)c3ccccc3oc2=O)c1,-1,4,74,106*,-2
O=C(Nc1nccs1)c1ccc(-c2ccc([N+](=O)[O-])cc2)o1,6,0,-13,-20,4
CCOC(=O)c1c(NC(=O)COC(=O)c2nccnc2N)sc(C(=O)N(C)C)c1C,0,1,-51*,-62,1
O=C(Nc1ncccc1O)c1ccc2c(c1)OCCO2,-1,8.1*,10,20,7
Cc1ccc2oc(C(Cl)(Cl)Cl)cc(=O)c2c1,3,-2,45,52*,-2
COc1cccc(NC(=O)c2cccc(C)c2[N+](=O)[O-])c1,22,1,2,5,0
Cc1cc(C)c2sc(NC(=O)C3=COCCO3)nc2c1,30,2,30,54*,5
CN(C)C(=S)Nn1c(-c2ccccc2)nc2ccccc2c1=O,-1,-2,-3,-5,1
C[C@@H]1CN([C@@H](C)CO)C(=O)c2cc(NC(=O)c3ccccc3)ccc2O[C@@H](C)CCCCO[C@@H]1CN(C)S(=O)(=O)c1ccc(F)cc1,·,0,·,·,-3
CNC(=O)c1cc(NC(=O)N(CCC#N)CCN(C(=O)NC(Cc2ccccc2)C(=O)NC(CC(C)C)C(=O)NC)c2ccccc2)ccc1OC (centres undefined),·,0,·,·,-1
O=C(COc1ccccc1)Nc1c2c(nn1-c1ccccc1)CS(=O)C2 (centres undefined),56*,1,-2,-2,0
CC1(C)Cc2nc(NCCN3CCOCC3)c(C#N)cc2CO1,1,0,42,103*,-1
COc1ccc(CNC(=O)c2ccc(CS(=O)(=O)c3ccc(Br)cc3)o2)cc1,-2,6.2*,-68*,-74,-1
CC(=O)Nc1ccc(NC(=O)c2ccccc2Br)cc1,·,·,·,·,-2
Cc1c2cnn(CC(=O)N3CCOCC3)c(=O)c2c(C)n1Cc1ccc(F)cc1,·,·,·,·,4
FC(F)(F)c1ccccc1-c1nc(-c2ccncc2)no1,1,1,-2,13,3
Cc1ccc(S(=O)(=O)/N=C2/C=C(Sc3ncn[nH]3)C(=O)c3ccccc32)c(C)c1,50*,·,·,·,·
COc1ccc(Br)cc1S(=O)(=O)Nc1ncccc1C,5,2,-88*,-90,-2
CN1CCN(C(CC(=O)Nc2cccc(O)c2)C(=O)O)CC1 (centres undefined),-2,·,1,12,·
CCOC(=O)c1cn(-c2c(C)n(C)n(-c3ccccc3)c2=O)c2c(F)c(F)c(F)cc2c1=O,-2,·,1,-16,1
COC(=O)c1c(C)oc(C)c1S(=O)(=O)N1CCCCC1,0,1,3,6,2
COc1ccc(S(=O)(=O)N2CC(O)CC2C(=O)Nc2cccnc2)cc1 (centres undefined),-3,0,3,23,1
C=C(C(=O)c1ccccc1)C(C(=C)C(=O)c1ccccc1)c1ccc(OC)cc1,0,-1,129,143*,0
c1ccc(-c2nc(NCc3cccnc3)c3oc4ccccc4c3n2)cc1,36,-2,55,76*,2
SMILES,AHR activator,NR0B1 inh,HSF1 inhib,HSF1 activator,GAA850 FXN act
CCC(=O)N1CCN(c2ccc(NC(=O)COc3ccc(CC)cc3)cc2)CC1,-2,-1,27,67*,0
Cc1cc2c(cc1C)NC(=O)CC(c1ccccc1)=N2,·,3,·,·,4
Cc1cc(C(=O)N/N=C/c2ccc3c(c2)OCO3)c(C)o1,72*,3,1,14,2
Cc1cc(C)nc(Nc2cccc(Cl)c2)n1,·,1,-4,-13,2
Cc1cccc(-c2nc(Nc3cccc(O)c3)c3ccccc3n2)c1,68*,-1,2,-5,0
COc1ccc(C(=O)NNC2=NCCCCC2)cc1,1,3,0,-6,1

# Assay outcomes: PubChem BioAssay, several laboratories
